# Source: PubChem BioAssay (NCI)
# The panel holds about 83,000 compounds, 20% with a hit somewhere; the sample as a whole holds those more often.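 Treatment: one concentration, 48 hours, 96-well format. Scoring: percent growth, with anything below 10 considered active.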 Unmarked numbers belong to inactive results. Active and inactive are the calls of the source.
# Tested on: T-47D breast
# Test: NCI-60 one-dose screen, 48 h (100 = growth as untreated, 0 = no growth, -100 = all killed)
# Details: 10 µM
row,Structure (SMILES),growth
1,NS(=O)(=O)Oc1ccc(NC(=O)C2CCCCCC2)cc1,90.7%
2,O=C(CSc1nnc(-c2cccnc2SCc2ccccc2)o1)Nc1nc(Cl)cc(Cl)n1,98.5%
3,O=C1/C=C/[C@@H](O)[C@@H]2C[C@@H](O)C[C@H]2/C=C/CCC[C@H](CCc2ccc(NC(=S)Nc3ccc4c(c3)C(=O)OC43c4ccc(O)cc4Oc4cc(O)ccc43)cc2)O1,21.2%
4,O=C(CCl)Nc1ccc(Cc2ccc(NC(=O)CCl)cc2)cc1,14.7%
5,Cc1cc(Cl)ccc1Nc1nc(C(F)(F)F)ccc1C(=O)N/N=C/c1c(Cl)cccc1Cl,-13.3% (active)
6,COc1ccc2c(c1)C(=O)/C(=C/c1ccc([N+](=O)[O-])o1)O2,-46.9% (active)
7,S=C(SSC(=S)N(c1ccccc1)c1ccccc1)N(c1ccccc1)c1ccccc1,97.3%
8,CC(C)=CCC/C(C)=C/CC/C(C)=C/CC/C=C(\C)CC/C=C(\C)CCC(=O)Nc1ccn(C2OC(CO)C(O)C2(F)F)c(=O)n1 (centres undefined),41%
9,c1ccc(/C(=N\Nc2ccc3ccccc3n2)c2ccccn2)cc1,16.5%
10,c1ccc(CSc2ncccc2-c2nnc(SCCN3CCOCC3)o2)cc1,101%
11,CN(C)c1ncnc2c1nnn2C1OC(CO)C(O)C1O (centres undefined),10.5%
12,COc1ccccc1/C=N\N/C(N)=N\N=C\c1ccccc1OC,60.9%
13,COc1cc(/C=C/c2cc(/C=C/c3ccc(O)c(OC)c3)nc(N)n2)ccc1O,1.57% (active)
14,O=C(/C=C/c1cccc(B(O)O)c1)c1cccc(B(O)O)c1,11.1%
